TDP1 cell CPT: DT40-hTDP1 cell growth loss with CPT | hit rate 12% among 420,000 | Potency, µM (titrated, usually from 46.2 µM), most hits filed as inhibitors | chicken DT40 Tdp1-/-;hTDP1 cells + 20 nM CPT, ATP luminescence, 48 h | AID 686979; note: nearly all actives have a fitted effect of over 55% in size
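Chicken DT40 Tdp1-/- cells stably complemented with human TDP1 were seeded at 400 cells/well in medium containing 20 nM camptothecin, exposed to pin-transferred compounds, and grown at 37 °C for at least 48 hr. Viability was read as ATP luminescence.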
HT1080 IDH1KD tx: toxicity to HT-1080 IDH1 knockdown cells (counter line). HT-1080 IDH1 knockdown viability, ATP luminescence, 48 h. Potency, µM (doses to about 46.1 µM), usual class: cytotoxic. hit rate 2% among 360,000. AID 686971
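Knockdown cells (IDH1KD HT-1080) received compounds 2 h after plating at 750 cells/well and were kept 48 h at 37 °C in 5% FBS RPMI. A CellTiter-Glo luminescence read gave % activity for curve fitting.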
IL-1B inflam inh: inhibitors of inflammasome signaling (IL-1 beta secretion); THP-1 LPS/ATP IL-1B secretion, AlphaLISA, 16 h; stronger effect = lower value; activity change, % at 57.5 µM; hit rate 4.7% among 360,000; AID 743279; in the data active = activity change below about -50%; inconclusive = mostly about -30% to -49%
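Secreted IL-1B measured by AlphaLISA bead assay after 16 h compound exposure of THP-1 cells; compounds (final up to 57.5 uM) added 1 h before LPS (250 ng/mL) and ATP (1.25 mM) stimulation; lower signal means less secretion.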
HT1080-NT tox: kills 2HG-producing HT-1080-NT fibrosarcoma cells; hit rate 1.6% among 360,000; Potency, µM (series often up to 46.1 µM), most hits filed as cytotoxic; HT-1080-NT fibrosarcoma viability, CellTiter-Glo ATP luminescence, 48 h; AID 686970;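 note: NT is the 2HG producing partner of a matched IDH1 knockdown line; nearly all actives have a fitted effect of over 55% in size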
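Read-out is CellTiter-Glo luminescence after 10 minutes at room temperature, following 48 hours' compound treatment of HT-1080-NT cells (750 cells/well, RPMI, 5% FBS, 37 degrees C).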
ELG1 DNA repair: inhibitors of ELG1-dependent DNA repair in HEK293T cells | HEK293T ELG1-luciferase reporter, luminescence, 16 h; DNA damage induced by 5-fluorouridine | Potency, µM (top dose mostly 46.1 µM), most hits filed as inhibitors | hit rate 2.3% among 330,000; note: nearly all actives have a fitted effect of over 55% in size
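HEK293T cells expressing luciferase-tagged ELG1 (2,000/well) received 5-Fluorouridine plus compound or DMSO for 16 hr at 37 °C. Luciferase was read by ONE-Glo luminescence after 30 min at room temperature.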
DT40 TDP1 no CPT: qHTS for Inhibitors of human tyrosyl-DNA phosphodiesterase 1 (TDP1): qHTS in cells in absence of CPT; hit rate 15% among 420,000; Potency, µM (titrated, usually from 46.2 µM), hits mostly inhibitors; DT40 Tdp1-/- hTDP1 cells, no CPT, ATP luminescence, 48 h; note: nearly all actives have a fitted effect of over 55% in size
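DT40 Tdp1-/-;hTDP1 cells, no CPT (DMSO vehicle only), 400 cells/well; compounds pin-transferred; ≥48 hr, 37 °C; CellTiter-Glo 30 min RT dark, luminescence read.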
Numbers stand for hits; i = inactive; ? = inconclusive; nt = no result given; [ ] = dose if it differs, or a comment. Rows were chosen to be rich in hits. Some 19% of all compounds tested hit in one or more screens of this group. Unless noted, calls come from the whole dose curve; as a rule, active = well fitted curve in the direction sought with a large enough effect; inconclusive = small, poorly fitted or top-dose-only effect, or another doubt; inactive = no such curve, though single readings can be large; an effect the other way counts as inactive or inconclusive.

SMILES | TDP1 cell CPT | HT1080 IDH1KD tx | IL-1B inflam inh | HT1080-NT tox | ELG1 DNA repair | DT40 TDP1 no CPT
CC1CC(=Cc2ccc(N)cc2)C(=O)O1 (stereo not given) | i | i | i | i | nt | i
Nc1cc2c(cc1Cl)-c1ccc([N+](=O)[O-])cc1C2=NO | 8.2µM | ? | i | i | nt | 7.31µM
CCOC(=O)c1c(NC(=O)CN2C(=O)NC(C)(c3ccc(Cl)cc3)C2=O)sc(C(=O)NC)c1C (stereo not given) | 23µM | i | i | i | 18µM | 12µM
CC(C)c1nnc(N2C(=O)c3oc4ccccc4c(=O)c3C2c2ccccc2F)s1 (stereo not given) | ? | nt | nt | nt | nt | i
Cc1cc2oc(=O)c(CC(=O)O)c(C)c2c2occ(-c3ccc(F)cc3)c12 | i | nt | nt | nt | nt | i
CCN1C(=O)[C@@H]2[C@@H](c3ccc(-c4ccc(Cl)c(Cl)c4)c(OC)c3)N3CCC[C@@]3(C(=O)OC)[C@@H]2C1=O | 8.2µM | i | i | i | ? | 9.2µM
COC(=O)CN1C(C(=O)c2ccccc2)=C(OC(=O)c2ccccc2)c2ccccc2S1(=O)=O | 16.4µM | nt | nt | nt | nt | 25.9µM
Cc1ccc(O)c(CNc2cccc3cccnc23)c1 | ? | ? | ? | i | i | ?
Cc1nc2ccccn2c1C(=O)N/N=C/c1ccccc1 | i | i | i | i | i | i
CCOC(=O)C1=CC[C@@H](c2ccco2)N(S(=O)(=O)c2ccc(C)cc2)[C@H]1C(=O)OCC | ? | i | i | i | i | 18µM
O=C(c1cc(-c2ccccn2)nc2c(Cl)cccc12)N1CCN(S(=O)(=O)c2ccccc2)CC1 | ? | i | i | i | 18µM | 21µM
CC(C)Nc1nc(SC(C)C(=O)Nc2ccccc2)nc(N(C)C)n1 (stereo not given) | i | i | -87 | i | i | i
CCc1cccc(NC(=O)C2CCCN(S(=O)(=O)c3cnc[nH]3)C2)c1 (stereo not given) | i | i | i | i | i | i
COC(=O)c1cnc(Nc2nc(C(N)c3ccccc3Cl)cs2)nc1C(F)(F)F (stereo not given) | ? | ? | i | ? | nt | 25.9µM
Cc1c(C(=O)Nc2nccs2)sc2nc(-c3cccs3)cc(C(F)(F)F)c12 | 18µM | ? | i | ? | ? | 23µM
C[C@H]1[C@H]2CC[C@H]3[C@@H]4CC=C5C[C@@H](N(C)C)CC[C@]5(C)[C@H]4CC[C@]23CN1C | i | nt | nt | nt | nt | ?
Cc1cc(C)cc(CC(Cc2nc3ccccc3[nH]2)c2nc3ccccc3[nH]2)c1 (stereo not given) | ? | ? | -69 | 18µM | ? | 26µM
CC(C)n1c(=O)c2ccccc2n1Cc1cn(Cc2cccs2)nn1 | i | i | i | i | nt | i
Cc1oc2cc(O)ccc2c(=O)c1Oc1ccccc1 | 6.5µM | i | i | i | ? | 5.8µM
Cc1cc(NC(=O)CN(C)CCOc2ccccc2)ccc1Br | 18µM | ? | -52 | ? | i | 18µM
Cc1ccc(S(=O)(=O)Nc2ccc3c(c2)OCCO3)cc1C | ? | i | i | i | ? | 18µM
COc1ccc(OCCn2cc(C(=O)c3ccco3)c3ccccc32)cc1 | 20.6µM | nt | nt | nt | nt | 25.9µM
O=c1c(-c2ccc(F)cc2)nc2cnc(Oc3cccc(Cl)c3)nc2n1C[C@H]1CCCO1 | ? | nt | nt | nt | nt | i
Cc1cc(=O)cc(C)n1-c1ccc(F)cc1F | i | i | i | i | i | i
O=C1COc2ccc(C(=O)COC(=O)Cc3ccsc3)cc2N1 | i | i | i | i | i | i
SMILES | TDP1 cell CPT | HT1080 IDH1KD tx | IL-1B inflam inh | HT1080-NT tox | ELG1 DNA repair | DT40 TDP1 no CPT
CCCOC(=O)c1c(NC(=O)C2c3ccccc3Oc3ccccc32)sc2c1CCC(C)C2 (stereo not given) | i | nt | nt | nt | nt | i
O=C(N/N=C/c1ccccc1Cl)c1ccc(F)cc1 | i | i | i | i | ? | i
CC(Sc1ncccn1)C(=O)NC1(C#N)CCCCC1 (stereo not given) | i | i | i | i | ? | i
COc1ccc(/C=C/C(=O)c2ccc(Cl)cc2)c(OC)c1 | i | i | i | i | ? | 18µM
Cc1ccc(SCc2cc(=O)[nH]c(Nc3nc(C)c4ccc(C)cc4n3)n2)cc1 | ? | i | i | i | i | ?
CCOc1ccc(CN2CCN(CCCc3ccccc3)CC2CCO)cc1 (stereo not given) | ? | i | -52 | i | i | ?
c1ccc(CNc2nc(NCCOc3ccccc3)c3sccc3n2)cc1 | 23.1µM | ? | nt | ? | nt | 16.4µM
O=C(Cn1ncc2c3ccccc3n(Cc3ccccc3F)c2c1=O)NCCN1CCOCC1 | ? | i | i | i | i | ?
CCCCN(C)CCCNC(=O)Cn1cc2c(n1)-c1c(oc(C(=O)N3CCCC3)c1C)CC2 | ? | i | i | i | nt | ?
CC(C)c1ccc(NC(=O)c2cc(S(=O)(=O)NCCc3ccccc3)ccc2F)cc1 | 14.6µM | nt | nt | nt | nt | 10.3µM
COc1ccc(CN(Cc2cccnc2)S(=O)(=O)c2ccc(-n3cnnn3)c(C)c2)cc1OC | ? | i[9.24 µM] | ? | i | ? | ?
COc1cc2c(cc1OC)C(c1oc(-c3ccc(-c4cc(Cl)ccc4Cl)o3)cc1C)=NCC2 | 1µM | nt | nt | nt | nt | 0.355µM
CC1(c2nnnn2-c2ccc3c(c2)OCCO3)CCC(=O)N1CCOc1ccccc1 (stereo not given) | i | i | i | i | nt | i
Nc1nnnn1CC(=O)N/N=C/c1cc([N+](=O)[O-])ccc1Cl | 15µM | i | i | i | i | 10µM
NS(=O)(=O)c1ccc2c(c1)C(=NO)c1cc(S(N)(=O)=O)ccc1-2 | i | i | i | i | i | i
Cc1nnc(N/N=C/c2ccccc2O)n1N | i | ? | i | i | i | i
COc1ccccc1/C=C/C(=O)OCC(=O)c1c[nH]c2ccccc12 | ? | i | i | i | i | 20.6µM
CC12CCC(=O)C=C1C(O)CC1C2CCC2(C)C1CCC2(O)C(=O)CO (stereo not given) | ? | i | i | i | nt | i
COc1ccccc1/C=C/C(=O)NCc1ccccn1 | i | i | i | i | i | i
CCN(CC)S(=O)(=O)c1cccc(NC(=O)C(=O)c2c(-c3ccccc3)cc3ccccn23)c1 | ? | i | i | i | 16.4µM | 23.1µM
Cc1cccc(-n2ccc(=O)c(C(=O)O)n2)c1 | i | i | i | i | i | i
Cc1cc(OC(C)C(=O)N2CCC(c3nc4ccccc4o3)CC2)ccc1Cl (stereo not given) | 23µM | nt | nt | nt | nt | 15µM
CCOC(=O)c1ccc(NC(=O)CSc2nc3cccnc3n2C)cc1 | ? | ? | i | i | ? | 20.6µM
CCO[C@H]1OC(C(=O)NCc2nc3ccccc3[nH]2)=C[C@@H](c2ccc(C(F)(F)F)cc2)[C@@H]1CCCO | ? | i | ? | i | i | 16µM
COc1cc2c(C#N)c(N3CCOCC3)nc(N)c2c(N)n1 | 13µM | ? | -54 | ? | i | 23µM
